The experiment in a line: qHTS Multiplex Assay to Identify Dual Action Probes in a Cell Model of Huntington: Cytotoxicity in HTT Striatal Cells. As to conditions: STHdhQ111/111 striatal cells, serum-free, ATP luminescence, 24 h. From the text:
NIH Chemical Genomics Center [NCGC] NIH Molecular Libraries Probe Production centers Network [MLPCN] MLPCN Grant: MH084839-01A1 Assay Submitter (PI): Wei Zheng NCGC Assay Overview: Huntington's disease is a neurodegenerative disorder caused by a trinucleotide repeat expansion in Exon 1 of the Huntingtin gene. The CAG trinucleotide encodes glutamine and polyglutamine expansions cause cell death in selective areas of the brain. Huntington polyglutamine repeats have the tendency to form aggregates which are observable in later stages of the disease. The exact nature of the aggregates, whether toxic, protective, or insignificant, is unclear. A stable PC12 cell line containing a gene fusion of Exon 1 of the Huntingtin gene linked to GFP under the control of the inducible ecdysone promoter were used as the cell-based model of Huntington Disease for high throughput screening. Exon 1 of the Huntingtin gene contained an expansion of 103 polyglutamines (Q103) which, when expressed, caused cell death and distinct, bright GFP aggregates. The amount of cell death and the size and intensity of GFP aggregates increased over time and induction level. The cell death were quantified with a measurement of ATP content in the cells. A maximal 40-50% of cell death was observed when the Huntington gene was induced in this cell line. We optimized this assay in a homogeneous 1536 well format. A quantitative high throughput screen (qHTS) was conducted on the PC12 cells which were induced to express the toxic fusion construct. Small molecules which prevented cell death were identified by using a luminescent ATP quantification method (Perkin Elmer's ATPlite). This assay examines influence on cytotoxicity induced by serum deprivation in normal and Huntington striatal cells.
Freshlay passaged STHdhQ7/7 cells and mutant STHdhQ111/111 Huntington striatal cells were plated at a density of 20,000 cells/well in complete media and allowed to recover overnight at 33C. The next day, media was replaced with serum containing media or serum free media containing the compound. After 24 hours of incubation at 33 C, cells were assayed for ATP content using the Cell Titer-GLO ATP assay from Promega (cat # G7571). ATP/Toxicity Assay in Serum Free Media (SFM) (96 well plate format) 1. Plate 20,000 cells/well and incubate the cells in complete (w/serum) media overnight 2. Remove media, wash twice with PBS and add the SFM w/ or w/o the compound 3. Incubate at 33C; cells can be incubated at 39C for a more dramatic effect 4. ATP measurements after […] treatment, per kit protocol
In general terms: In qHTS, concentration-response curves come from the screen itself.

From PubChem BioAssay AID2713 (National Center for Advancing Translational Sciences (NCATS), 2010) come the findings set out here.

Each structure is given as a SMILES string. Where “and” joins values, the source holds several entries; their conditions need not be identical. Identical values can stand only once. Results filed as inconclusive are left out. Calls of active or inactive are those of the source.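 The calls were made as follows: active = compounds raising survival of Huntington mutant striatal cells while barely changing normal control cells; inconclusive = compounds that make cell death worse; inactive = the rest.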

With `Cn1nnnc1Sc1ncnc2scc(-c3ccccc3)c12`, the viability change was 33% and 26% (measured here: Q7/7 cells, at 30 µM); 21% and 15% (measured here: Q7/7 cells, at 60 µM); 191% and 196% (measured here: Q111/111 cells, at 60 µM); 231% (active) and 240% (active) (at 30 µM); 9% and 8% (measured here: Q7/7 cells, FBS, at 30 µM); 7% and 5% (measured here: Q7/7 cells, FBS, at 60 µM). The viability change is 18% and 16% (measured here: Q111/111 cells, FBS, at 30 µM); 9% and 8% (measured here: Q111/111 cells, FBS, at 60 µM).
